Experimental data as given in PubChem BioAssay AID1159580 (chemical genetic matrix, 2015).
Among all 5,500 compounds or so, about 2,000 (36%) were called active. About 18% were inconclusive and are not listed. Rule as the data show it: active = normalized growth mostly below about 0.91 (no sharp cut-off); inconclusive = no clear call, values can overlap the other calls; inactive = mostly above about 0.92. This is one part of the list.

Experiment: chemical genetic growth profiling, strain panel (AID 1159580);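 also: tested at 20 µM; growth read once vehicle control cultures reached saturation at 30 °C; 1 = growth at the plate median or of vehicle wells; lower values mean less growth of the strain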
Conditions: growth OD

Measured: normalized growth

CCCC(=O)Nc1ncnc2c1ncn2C1O[C@@H]2COP(=O)(O)O[C@H]2[C@H]1OC(=O)CCC (stereo not given in full)
inactive: S. cerevisiae deletion strains, locus YJR066W, strain TOR1, active compounds read low 0.97 | S. cerevisiae deletion strains, locus YKL009W, strain mrt4, active compounds read low 1.01 | S. cerevisiae deletion strains, locus YKL068W, active compounds read low 1.03 | S. cerevisiae deletion strains, locus YKL085W, strain MDH1 (second series), active compounds read low 1.01 | S. cerevisiae deletion strains, locus YKL085W, strain MDH1, active compounds read low 1.01 | S. cerevisiae deletion strains, locus YKL160W, strain elf1, active compounds read low 0.999 | S. cerevisiae deletion strains, locus YKL190W, strain CNB1, active compounds read low 1.01 | S. cerevisiae deletion strains, locus YKR001C, strain vps1, active compounds read low 1.04 | S. cerevisiae deletion strains, locus YKR026C, strain gcn3, active compounds read low 0.979 | S. cerevisiae deletion strains, locus YKR091W, strain srl3, active compounds read low 0.989 | S. cerevisiae deletion strains, locus YLL001W, strain dnm1, active compounds read low 0.967 | S. cerevisiae deletion strains, locus YLL026W, active compounds read low 0.985 | S. cerevisiae deletion strains, locus YLL041C, strain sdh2, active compounds read low 0.98 | S. cerevisiae deletion strains, locus YLR027C, strain aat2, active compounds read low 0.999 | S. cerevisiae deletion strains, locus YLR039C, strain RIC1, active compounds read low 1.02 | S. cerevisiae deletion strains, locus YLR058C, strain SHM2, active compounds read low 1.01 | S. cerevisiae deletion strains, locus YLR102C, strain apc9, active compounds read low 1.01 | S. cerevisiae deletion strains, locus YLR113W, strain HOG1, active compounds read low 1.01 | S. cerevisiae deletion strains, locus YLR221C, strain rsa3, active compounds read low 0.945 | S. cerevisiae deletion strains, locus YLR258W, strain gsy2, active compounds read low 0.965 | S. cerevisiae deletion strains, locus YLR262C, strain YPT6 (second series), active compounds read low 0.984 | S. cerevisiae deletion strains, locus YLR262C, strain YPT6, active compounds read low 1.04 | S. cerevisiae deletion strains, locus YLR268W, strain sec22, active compounds read low 1.03 | S. cerevisiae deletion strains, locus YLR320W, strain mms22, active compounds read low 0.949 | S. cerevisiae deletion strains, locus YLR330W, strain CHS5, active compounds read low 1.01 | S. cerevisiae deletion strains, locus YLR342W, strain FKS1 (second series), active compounds read low 1 | S. cerevisiae deletion strains, locus YLR342W, strain FKS1, active compounds read low 0.992 | S. cerevisiae deletion strains, locus YLR357W, strain rsc2, active compounds read low 1 | S. cerevisiae deletion strains, locus YLR370C, strain arc18, active compounds read low 0.952 | S. cerevisiae deletion strains, locus YLR371W, strain rom2, active compounds read low 1.02 | S. cerevisiae deletion strains, locus YLR384C, strain iki3, active compounds read low 0.976 | S. cerevisiae deletion strains, locus YLR418C, strain cdc73, active compounds read low 1.04 | S. cerevisiae deletion strains, locus YML016C, strain PPZ1, active compounds read low 1.01 | S. cerevisiae deletion strains, locus YML032C, strain rad52, active compounds read low 1.03 | S. cerevisiae deletion strains, locus YML120C, strain ndi1, active compounds read low 0.962 | S. cerevisiae deletion strains, locus YML124C, strain tub3, active compounds read low 1.01 | S. cerevisiae deletion strains, locus YMR058W, strain fet3, active compounds read low 0.986 | S. cerevisiae deletion strains, locus YMR078C, strain ctf18, active compounds read low 1.03 | S. cerevisiae deletion strains, locus YMR125W, strain sto1, active compounds read low 0.971 | S. cerevisiae deletion strains, locus YMR129W, active compounds read low 0.991 | S. cerevisiae deletion strains, locus YMR205C, strain PFK2, active compounds read low 0.98 | S. cerevisiae deletion strains, locus YMR223W, strain ubp8, active compounds read low 1.03 | S. cerevisiae deletion strains, locus YMR231W, strain pep5, active compounds read low 0.988 | S. cerevisiae deletion strains, locus YMR263W, strain SAP30, active compounds read low 1 | S. cerevisiae deletion strains, locus YMR307W, strain GAS1, active compounds read low 0.995 | S. cerevisiae deletion strains, locus YNL067W, strain RPL9B, active compounds read low 1 | S. cerevisiae deletion strains, locus YNL071W, strain lat1, active compounds read low 0.987 | S. cerevisiae deletion strains, locus YNL128W, strain TEP1, active compounds read low 1.02 | S. cerevisiae deletion strains, locus YNL153C, strain GIM3, active compounds read low 1 | S. cerevisiae deletion strains, locus YNL183C, strain NPR1, active compounds read low 0.969 | S. cerevisiae deletion strains, locus YNL209W, strain ssb2, active compounds read low 0.982 | S. cerevisiae deletion strains, locus YNL233W, strain BNI4, active compounds read low 0.999 | S. cerevisiae deletion strains, locus YNL248C, strain rpa49, active compounds read low 1.02 | S. cerevisiae deletion strains, locus YNL250W, strain rad50, active compounds read low 1.03 | S. cerevisiae deletion strains, locus YNL271C, strain bni1, active compounds read low 1.02 | S. cerevisiae deletion strains, locus YNL298W, strain CLA4, active compounds read low 1.02 | S. cerevisiae deletion strains, locus YNL307C, strain MCK1, active compounds read low 1.03 | S. cerevisiae deletion strains, locus YNL322C, strain KRE1 (second series), active compounds read low 0.975 | S. cerevisiae deletion strains, locus YNR049C, strain mso1, active compounds read low 0.981 | S. cerevisiae deletion strains, locus YNR052C, strain pop2, active compounds read low 1.02 | S. cerevisiae deletion strains, locus YOL006C, strain TOP1, active compounds read low 1.03 | S. cerevisiae deletion strains, locus YOL012C, strain htz1 0.919 | S. cerevisiae deletion strains, locus YOL147C, strain pex11, active compounds read low 1.02 | S. cerevisiae deletion strains, locus YOR001W, strain rrp6, active compounds read low 1.02 | S. cerevisiae deletion strains, locus YOR061W, strain CKA2, active compounds read low 1.02 | S. cerevisiae deletion strains, locus YOR069W, strain VPS5, active compounds read low 1 | S. cerevisiae deletion strains, locus YOR070C, strain gyp1, active compounds read low 0.988 | S. cerevisiae deletion strains, locus YOR080W, strain dia2, active compounds read low 0.983 | S. cerevisiae deletion strains, locus YOR083W, strain WHI5, active compounds read low 0.986 | S. cerevisiae deletion strains, locus YOR106W, strain vam3, active compounds read low 0.982 | S. cerevisiae deletion strains, locus YOR136W, strain idh2, active compounds read low 1.02 | S. cerevisiae deletion strains, locus YOR144C, strain elg1, active compounds read low 1.02 | S. cerevisiae deletion strains, locus YOR184W, strain ser1, active compounds read low 1.02 | S. cerevisiae deletion strains, locus YOR231W, strain MKK1, active compounds read low 1.03 | S. cerevisiae deletion strains, locus YOR265W, strain rbl2, active compounds read low 0.978 | S. cerevisiae deletion strains, locus YOR270C, strain vph1, active compounds read low 0.983 | S. cerevisiae deletion strains, locus YOR290C, strain snf2, active compounds read low 0.961 | S. cerevisiae deletion strains, locus YOR316C, strain cot1, active compounds read low 1.02 | S. cerevisiae deletion strains, locus YPL051W, strain arl3, active compounds read low 0.997 | S. cerevisiae deletion strains, locus YPL078C, strain atp4, active compounds read low 0.99 | S. cerevisiae deletion strains, locus YPL106C, strain sse1, active compounds read low 0.941 | S. cerevisiae deletion strains, locus YPL240C, strain hsp82, active compounds read low 0.994 | S. cerevisiae deletion strains, locus YPL241C, strain CIN2, active compounds read low 1.01 | S. cerevisiae deletion strains, locus YPL256C, strain CLN2, active compounds read low 1.06 | S. cerevisiae deletion strains, locus YPR119W, strain clb2, active compounds read low 1.02 | S. cerevisiae deletion strains, locus YPR141C, strain kar3, active compounds read low 1.01 | S. cerevisiae deletion strains, locus YPR163C, strain tif3, active compounds read low 1.03 | S. cerevisiae deletion strains, locus YPR167C, strain met16, active compounds read low 1.01 | S. cerevisiae deletion strains, strain wtn01, active compounds read low 1.02 | S. cerevisiae strains, strain wild type, active compounds read low 1.01
